# Data from the supplement of paper PMC9177965.
# Values joined by “and” are separate entries in the source; they are usually repeats but may differ in a detail not shown here. Equal entries are not always repeated.
# Assays:
# [1] = test system: HT29 RNF43 G659fs (RNF43 659mut, CRISPR-edited); experiment: cell viability activity relative to DMSO (negative = inhibition); higher = more viable cells (less growth inhibition); conditions: 5 µM; 96 h
# Procedure: (§1)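 Broad Repurposing Library primary screen at a single dose of 5 uM. HT29 sg-Ctrl and HT29 RNF43 G659fs CRISPR-edited isogenic cells were seeded at 2500 cells/well in 384-well plates in duplicate and treated for 96 h. Viability was read by CellTiter-Glo and reported as % activity relative to DMSO, with MG132 as the positive control (negative = growth inhibition).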
# [2] = test system: HT29 sg-Ctrl (RNF43 wildtype); experiment: as above; conditions: 5 µM; 96 h
# Procedure: as §1
compound,measurement,setting,value
CC(C)C[C@H](NC(=O)CNC(=O)c1cc(Cl)ccc1Cl)B(O)O,cell viability activity,[1],-94.3%
same,cell viability activity,[2],-89.7%
O=C(c1c(F)ccc(NS(=O)(=O)N2CC[C@@H](F)C2)c1F)c1c[nH]c2ncc(-c3cnc(C4CC4)nc3)cc12,cell viability activity,[1],-66.1%
same,cell viability activity,[2],-69%
CC(=O)Nc1nc(C)c(-c2ccc(Cl)c(S(=O)(=O)NCCO)c2)s1,cell viability activity,[1],-53.2%
same,cell viability activity,[2],-38.4%
CCCCCCCCCc1ccc(OCCOCCOCCOCCOCCOCCOCCOCCOCCO)cc1,cell viability activity,[1],-55.9%
same,cell viability activity,[2],-22.3%
CC(C)(C)c1cc(/C=C(\C#N)C(N)=S)cc(C(C)(C)C)c1O,cell viability activity,[1],-85.1%
same,cell viability activity,[2],-77%
O=C(Nc1cc(C(F)(F)F)cc(C(F)(F)F)c1)c1cc(Cl)ccc1O,cell viability activity,[1],-94.4%
same,cell viability activity,[2],-90.9%
Cc1ccc(/C=C2\CNC/C(=C\c3ccc(C)cc3)C2=O)cc1,cell viability activity,[1],-93.6%
same,cell viability activity,[2],-92.7%
c1cncc(CN2CCC(n3ncc4c(N5CCOCC5)nc(-c5ccc6[nH]ccc6c5)nc43)CC2)c1,cell viability activity,[1],-74.3%
same,cell viability activity,[2],-75.2%
COc1ccc(NC(=O)c2ccc(-c3ccc(-c4noc(C)n4)cc3C)cc2)cc1OCCN(C)C,cell viability activity,[1],-93.7%
same,cell viability activity,[2],-90.6%
CSc1ccccc1Nc1nc(N2CCNCC2)nc2c(NCC3CC3)ncnc12,cell viability activity,[1],-95.8%
same,cell viability activity,[2],-94.6%
COc1ccccc1S(=O)(=O)Nc1ccc2c(c1)CN(C)C(=O)N2,cell viability activity,[1],-56.4%
same,cell viability activity,[2],-63.5%
C[C@@H](CN1CC(=O)NC(=O)C1)N1CC(=O)NC(=O)C1,cell viability activity,[1],-48.1%
same,cell viability activity,[2],-44.6%
C=CCNC1=C2C[C@@H](C)C[C@H](OC)[C@H](O)[C@@H](C)/C=C(\C)[C@H](OC(N)=O)[C@@H](OC)/C=C\C=C(/C)C(=O)NC(=CC1=O)C2=O,cell viability activity,[1],-90.1%
same,cell viability activity,[2],-83.4%
CC(C)(C)c1[nH]cnc1/C=c1\[nH]c(=O)/c(=C/c2ccccc2)[nH]c1=O,cell viability activity,[1],-55.7%
same,cell viability activity,[2],-54%
CCNC(=O)C#Cc1ccc2c(C(=Nc3ccc(CN(C)C)cc3)c3ccccc3)c(O)[nH]c2c1,cell viability activity,[1],-98.3%
same,cell viability activity,[2],-96.8%
CCn1c2ccccc2c2cc(Nc3ccnc(NCCCN4CCOCC4)n3)ccc21,cell viability activity,[1],-79.7%
same,cell viability activity,[2],-84.9%
CCNC(=O)c1noc(-c2cc(C(C)C)c(O)cc2O)c1-c1ccc(CN2CCOCC2)cc1,cell viability activity,[1],-86.6%
same,cell viability activity,[2],-86%
Cc1cc(Nc2ncc(Cl)c(Nc3ccccc3S(=O)(=O)C(C)C)n2)c(OC(C)C)cc1C1CCNCC1,cell viability activity,[1],-97.2%
same,cell viability activity,[2],-95%
CNCCC=C1c2ccccc2CCc2ccccc21,cell viability activity,[1],-70.1%
same,cell viability activity,[2],-77.1%
CCCC[C@H](NC(C)=O)C(=O)N[C@H]1CC(=O)NCCCC[C@@H](C(=O)O)NC(=O)[C@H](Cc2c[nH]c3ccccc23)NC(=O)[C@H](CCCNC(=N)N)NC(=O)[C@@H](Cc2ccccc2)NC(=O)[C@H](Cc2c[nH]cn2)NC1=O,cell viability activity,[1],-42.1%
same,cell viability activity,[2],-7.64%
C[n+]1cc2c3c(ccc2c2ccc4cc5c(cc4c21)OCO5)OCO3,cell viability activity,[1],-97.3%
same,cell viability activity,[2],-96.2%
CS(=O)(=O)N1CCN(Cc2cc3nc(-c4cccc5[nH]ncc45)nc(N4CCOCC4)c3s2)CC1,cell viability activity,[1],-62.8%
same,cell viability activity,[2],-51.8%
CC1(C)CC[C@]2(C(=O)O)CC[C@]3(C)[C@H](C(=O)C=C4[C@@]5(C)C=C(C#N)C(=O)C(C)(C)[C@@H]5CC[C@]43C)[C@@H]2C1,cell viability activity,[1],-88.2%
same,cell viability activity,[2],-82.9%
CC(=O)c1cc2c(o1)C(=O)c1ccccc1C2=O,cell viability activity,[1],-97.1%
same,cell viability activity,[2],-96.4%
CCN1CCC[C@H]1CNC(=O)c1c(OC)ccc(Br)c1OC,cell viability activity,[1],-49.5%
same,cell viability activity,[2],-38.6%
COc1cccc2c1C(=O)c1c(O)c3c(c(O)c1C2=O)C[C@@](O)(C(C)=O)C[C@@H]3O[C@H]1C[C@H](N)[C@H](O)[C@H](C)O1,cell viability activity,[1],-97.7% and -94% and -93.6%
same,cell viability activity,[2],-96.9% and -95.8% and -96%
COc1ccc(-c2cc3nccn3c(Nc3ncccc3C(N)=O)n2)cc1OC,cell viability activity,[1],-27.9%
same,cell viability activity,[2],-32.6%
CC[C@@]1(O)C(=O)OCc2c1cc1n(c2=O)Cc2cc3c([N+](=O)[O-])cccc3nc2-1,cell viability activity,[1],-93.9%
same,cell viability activity,[2],-95.5%
CS[C@H]1SC[C@H]2C(=O)N(C)[C@@H](C(C)C)C(=O)OC[C@@H](NC(=O)c3cnc4ccccc4n3)C(=O)N[C@@H](C)C(=O)N(C)[C@@H]1C(=O)N(C)[C@@H](C(C)C)C(=O)OC[C@@H](NC(=O)c1cnc3ccccc3n1)C(=O)N[C@@H](C)C(=O)N2C,cell viability activity,[1],-88%
same,cell viability activity,[2],-86.6%
COCCOc1ccc2c(c1)ncn2-c1ccc2cccc(N3CCC(N)CC3)c2n1,cell viability activity,[1],-93.4%
same,cell viability activity,[2],-94.6%
Cc1ccc(C(=O)Nc2cccc(C(F)(F)F)c2)cc1Nc1nc(-c2cccnc2)nc2c1cnn2C,cell viability activity,[1],-36.8%
same,cell viability activity,[2],-24.4%
Nc1ncnc2c1c(-c1cccc(OCc3ccccc3)c1)cn2C1CC(CN2CCC2)C1 (stereo not given),cell viability activity,[1],-55.1%
same,cell viability activity,[2],-61.2%
CON(C)C(=O)N1N=C(c2cc(F)ccc2F)S[C@@]1(CCCN)c1ccccc1,cell viability activity,[1],-73.8%
same,cell viability activity,[2],-69.7%
C[C@H]1O[C@H](O[C@H]2[C@H](O)[C@@H](O)[C@@H](O[C@H]3[C@H](O)[C@@H](O)C(O)O[C@@H]3CO)O[C@@H]2CO)[C@H](O)[C@@H](O)[C@@H]1N[C@H]1C=C(CO)[C@@H](O)[C@H](O)[C@H]1O (stereo not given in full),cell viability activity,[1],-83.5%
same,cell viability activity,[2],-86.3%
CC(C)(N)c1cc(C(=O)N[C@@H]2CCc3ccc(Oc4ccnc5c4CCC(=O)N5)cc3C2)cc(C(F)(F)F)c1,cell viability activity,[1],-57.8%
same,cell viability activity,[2],-59.3%
COc1cc(Nc2c(C#N)cnc3cc(OCCCN4CCN(C)CC4)c(OC)cc23)c(Cl)cc1Cl,cell viability activity,[1],-96.5%
same,cell viability activity,[2],-97.9%
CCCCC(=O)OCC(=O)[C@]1(O)Cc2c(O)c3c(c(O)c2[C@@H](O[C@H]2C[C@H](NC(=O)C(F)(F)F)[C@H](O)[C@H](C)O2)C1)C(=O)c1c(OC)cccc1C3=O,cell viability activity,[1],-48.2%
same,cell viability activity,[2],-25.4%
Cn1cnc2c(F)c(Nc3ccc(Br)cc3Cl)c(C(=O)NOCCO)cc21,cell viability activity,[1],-71.6%
same,cell viability activity,[2],-70.6%
C[C@@H]1CC[C@@]2(NC1)O[C@H]1C[C@H]3[C@@H]4CC=C5C[C@@H](O[C@@H]6O[C@H](CO)[C@@H](O[C@@H]7O[C@@H](C)[C@H](O)[C@@H](O)[C@H]7O)[C@H](O)[C@H]6O[C@@H]6O[C@@H](C)[C@H](O)[C@@H](O)[C@H]6O)CC[C@]5(C)[C@H]4CC[C@]3(C)[C@H]1[C@@H]2C,cell viability activity,[1],-94%
same,cell viability activity,[2],-86.6%
CN1CCC(NC(=O)c2cc(-c3c(O)cc(O)cc3Oc3ccc([N+](=O)[O-])cc3)on2)CC1,cell viability activity,[1],-26.7%
same,cell viability activity,[2],-21.1%
CCN1CCN(c2ccc(C(C)(C)NC(=O)c3cc4[nH]c5ccccc5c(=O)c4cc3F)cn2)CC1,cell viability activity,[1],-45.9%
same,cell viability activity,[2],-42.7%
COC(=O)Nc1nc2ccc(SC(C)C)cc2[nH]1,cell viability activity,[1],-43.7%
same,cell viability activity,[2],-5.83%
Cc1cccc(C)c1NC(=O)CN1CCN(CCCC(c2ccc(F)cc2)c2ccc(F)cc2)CC1,cell viability activity,[1],-28.2%
same,cell viability activity,[2],-46%
CC1NC(=O)C(N)CNC(=O)C(C2CCN=C(N)N2)NC(=O)/C(=C\NC(N)=O)NC(=O)C(CNC(=O)CC(N)CCCN)NC1=O (stereo not given),cell viability activity,[1],-29.5%
same,cell viability activity,[2],0.515%
CCCCCCCC(=O)N[C@H](CN1CCCC1)[C@H](O)c1ccc2c(c1)OCCO2,cell viability activity,[1],-40.1%
same,cell viability activity,[2],-40.4%
CCN(CC)CCOCCOC(=O)C(CC)(CC)c1ccccc1,cell viability activity,[1],-31%
same,cell viability activity,[2],-61.1%
CNC(=O)Nc1ccc(-c2nc(N3CC4CCC(C3)O4)c3cnn(C4CCC5(CC4)OCCO5)c3n2)cc1,cell viability activity,[1],-50.9%
same,cell viability activity,[2],-19.4%
CC(C)Oc1ccc(C(=O)N[C@H](CNC(=O)CN(C)C)Cc2ccc(-c3cn4cccc([C@H](C)O)c4n3)cc2)cc1Cl,cell viability activity,[1],-54.6%
same,cell viability activity,[2],-59.4%
CCCOc1ccc2[nH]c(NC(=O)OC)nc2c1,cell viability activity,[1],-69.6%
same,cell viability activity,[2],-55.8%
CCCSc1ccc2[nH]c(NC(=O)OC)nc2c1,cell viability activity,[1],-63.8%
same,cell viability activity,[2],-76.8%
Nc1nc(Nc2ccc(S(N)(=O)=O)cc2)nn1C(=O)c1c(F)cccc1F,cell viability activity,[1],-23.1%
same,cell viability activity,[2],-26.5%
C=CC(=O)Nc1cc2c(Nc3ccc(F)c(Cl)c3)ncnc2cc1C#CC(C)(C)N1CCN(C)CC1,cell viability activity,[1],-94.8%
same,cell viability activity,[2],-86.1%
O=C(NOCC(O)CO)c1cc(Br)c(F)c(F)c1Nc1ccc(I)cc1F (stereo not given),cell viability activity,[1],-75.8%
same,cell viability activity,[2],-79.7%
Nc1ccc2cc3ccc(N)cc3nc2c1,cell viability activity,[1],-64.5%
same,cell viability activity,[2],-47.4%
CC(=O)O[C@@]12CO[C@@H]1C[C@H](O)[C@@]1(C)C(=O)[C@H](O)C3=C(C)[C@@H](OC(=O)[C@H](O)[C@@H](NC(=O)OC(C)(C)C)c4ccccc4)C[C@@](O)([C@@H](OC(=O)c4ccccc4)[C@H]21)C3(C)C,cell viability activity,[1],-58.2%
same,cell viability activity,[2],-58.6%
O=C(NOCC1CC1)c1ccc(F)c(F)c1Nc1ccc(I)cc1Cl,cell viability activity,[1],-66.2%
same,cell viability activity,[2],-77.6%
NCCCCNCCCN,cell viability activity,[1],-26.8%
same,cell viability activity,[2],-2.46%
O=C(Nc1ccncc1)Nc1ccc(-c2nc(N3CCOCC3)nc(N3C4CCC3COC4)n2)cc1,cell viability activity,[1],-64.5%
same,cell viability activity,[2],-36.2%
COc1cc2ncnc(Sc3nnc(C)s3)c2cc1OC,cell viability activity,[1],-29.5%
same,cell viability activity,[2],14.6%
CCC[C@H](NC(=O)/C(C#N)=C/c1cccc(Br)n1)c1ccccc1,cell viability activity,[1],-95.3%
same,cell viability activity,[2],-92.4%
O=C(CCCCCCC(=O)Nc1ccccc1)NO,cell viability activity,[1],-85.7%
same,cell viability activity,[2],-84.4%
Cc1c(C(=O)N2CCOc3ccc(-c4ccc(N)nc4)cc3C2)ccc(S(C)(=O)=O)c1F,cell viability activity,[1],-41.2%
same,cell viability activity,[2],-32.1%
O=C1NCCN1CCN1CCC(c2cn(-c3ccc(F)cc3)c3ccc(Cl)cc23)CC1,cell viability activity,[1],-93.7%
same,cell viability activity,[2],-83.7%
Cc1c(-c2ccc(O)cc2)n(Cc2ccc(OCCN3CCCCCC3)cc2)c2ccc(O)cc12,cell viability activity,[1],-67.2%
same,cell viability activity,[2],-93.1%
COc1cc2ncnc(Nc3ccc(F)c(Cl)c3)c2cc1NC(=O)/C=C/CN1CCCCC1,cell viability activity,[1],-93.1%
same,cell viability activity,[2],-77.9%
CCN(CC)CCN(Cc1ccc(-c2ccc(C(F)(F)F)cc2)cc1)C(=O)Cn1c(SCc2ccc(F)cc2)nc(=O)c2c1CCC2,cell viability activity,[1],-96.2%
same,cell viability activity,[2],-96.7%
CC(C)NC(=O)N1CC[C@H](NC2=Nc3cc(F)ccc3N(CC(F)F)c3ccc(Cl)cc32)C1,cell viability activity,[1],-49.3%
same,cell viability activity,[2],-50.8%
CN1CCN(Cc2ccc(-c3cnc4[nH]cc(-c5ccc6[nH]ccc6c5)c4c3)cc2)CC1,cell viability activity,[1],-90.1%
same,cell viability activity,[2],-82.4%
CCCCCCCCCCCCCCC[C@@H](O)[C@@H](N)CO,cell viability activity,[1],-36.8%
same,cell viability activity,[2],-43.8%
Cc1cccc(-c2[nH]c(C(C)(C)C)nc2-c2ccc3c(c2)OCO3)n1,cell viability activity,[1],-79.2%
same,cell viability activity,[2],-50.7%
